Laboratory results reported in PubChem BioAssay.
Calls of active or inactive are those of the source.

Legend:
Albumin (Bos taurus) = Albumin (Bos taurus) (UniProt P02769); test: bovine serum albumin binders on microarray, profiling panel, artefact control for SMM control protein annotation, biochemical, small-molecule microarray, Alexa647 label, 635/667 nm fluorescence (AID 1118); settings: BSA-A647 binding, fluorescence 635 nm, higher = more signal;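 note: score merges 667 nm emission intensity and signal-to-noise per printed compound spot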
Sequence of Albumin (Bos taurus) (P02769 whole entry, looked up): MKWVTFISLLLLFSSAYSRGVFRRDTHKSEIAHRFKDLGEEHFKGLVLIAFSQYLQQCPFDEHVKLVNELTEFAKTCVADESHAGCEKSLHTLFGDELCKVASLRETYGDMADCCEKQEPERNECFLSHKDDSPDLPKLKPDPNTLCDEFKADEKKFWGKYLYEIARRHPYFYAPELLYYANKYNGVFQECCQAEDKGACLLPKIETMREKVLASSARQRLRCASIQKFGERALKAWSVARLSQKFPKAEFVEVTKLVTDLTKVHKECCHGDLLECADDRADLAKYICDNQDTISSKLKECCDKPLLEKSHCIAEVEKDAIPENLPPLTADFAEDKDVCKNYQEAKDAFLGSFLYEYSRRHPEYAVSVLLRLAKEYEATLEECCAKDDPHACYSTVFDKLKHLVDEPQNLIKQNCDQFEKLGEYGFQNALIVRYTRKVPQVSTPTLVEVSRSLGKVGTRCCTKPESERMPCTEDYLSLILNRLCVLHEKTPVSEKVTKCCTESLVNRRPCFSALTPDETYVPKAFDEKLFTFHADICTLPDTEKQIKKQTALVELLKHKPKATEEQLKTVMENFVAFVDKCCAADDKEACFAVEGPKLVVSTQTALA

[1] = small-molecule microarray binders of probe aXIP, primary screen, biochemical, NeuroSMM set, 635/667 nm fluorescence (AID 1119); settings: higher = more signal, called active from +8 up or from −8 down;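 note: probe is the protein aXip251-270 applied at 1 µg/mL to compound-printed slides; binding of probe to printed compounds measured as 667 nm fluorescence plus signal to noise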
[2] = small-molecule binders of probe aNOTCH3, primary screen, biochemical, small-molecule microarray, 635/667 nm fluorescence (AID 1120); settings: higher = more signal;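 note: probe is a biotin-tagged antibody raised against NOTCH3 rather than NOTCH3 protein; score merges spot fluorescence near 667 nm with spot signal to noise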
[3] = small-molecule binders of probe aNOTCH2, primary screen, biochemical, small-molecule microarray, 635/667 nm fluorescence (AID 1121); settings: higher = more signal;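 note: score merges feature fluorescence read at 667 nm with its signal to noise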
[4] = molecular target: Carbonic anhydrase 2 (Homo sapiens) (UniProt P00918); test: CAII small-molecule binders, profiling panel, biochemical, small-molecule microarray, Alexa647-labelled CAII (AID 1122); settings: CAII-A647 binding fluorescence, higher = more signal
[5] = COS7 lysate on small-molecule microarray, probe aHis, 635 nm (AID 1123); settings: COS7 cell lysate, fluorescence, higher = more signal;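 note: z-score combines 667nm fluorescence intensity with signal-to-noise per printed compound spot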
[6] = compound binding in COS7 lysate, probe aLAP1, primary screen, cell lysate, small-molecule microarray (AID 1124); settings: probe aLAP1, fluorescence, higher = more signal;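 note: lysate comes from COS7 cells expressing LAP1 and is applied at 0.3 µg/mL; score merges spot fluorescence near 667 nm with signal-to-noise over triplicate slides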
Sam68 (KHDRBS1) = test: Sam68 small-molecule binders, primary screen, biochemical, small-molecule microarray, 635 nm fluorescence (AID 1125); settings: small-molecule microarray binding, higher = more signal;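 note: score merges 667 nm channel intensity with signal to noise over triplicate slides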
[7] = system: Chordin-like protein 2 (CHRDL2); test: CHRDL2 small-molecule binders, primary screen, biochemical, small-molecule microarray, 635 nm fluorescence (AID 1126); settings: small-molecule microarray binding, fluorescence 635 nm; higher = more signal;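 note: printed compound slides probed with Chrdl2 protein at 4 µg/mL for 1 h at 4 C; score merges 667 nm emission intensity with signal to noise over three replicate slides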
[8] = molecular target: Concanavalin-A (Canavalia ensiformis) (UniProt P02866); test: ConA small-molecule binders, primary screen, artefact control for SMM control protein annotation, biochemical, small-molecule microarray, Alexa647 label, 635 nm (AID 1127); settings: ConA-A647 binding fluorescence, higher = more signal;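 note: z combines 667 nm emission intensity with signal-to-noise across three replicate slides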
Sequence of Concanavalin-A (Canavalia ensiformis) (P02866 whole entry, looked up): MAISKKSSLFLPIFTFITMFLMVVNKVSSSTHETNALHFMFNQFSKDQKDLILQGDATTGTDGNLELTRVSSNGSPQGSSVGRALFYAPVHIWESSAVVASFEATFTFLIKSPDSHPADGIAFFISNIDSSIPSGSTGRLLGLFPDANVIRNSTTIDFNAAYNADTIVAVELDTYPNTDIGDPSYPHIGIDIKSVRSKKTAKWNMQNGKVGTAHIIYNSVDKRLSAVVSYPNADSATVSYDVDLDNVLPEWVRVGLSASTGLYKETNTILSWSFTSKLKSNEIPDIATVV

Row | Compound | composite z-score (Albumin (Bos taurus)) | composite Z-score [1] | composite z-score [2] | composite z-score [3] | composite z-score [4] | composite z-score [5] | composite z-score [6] | composite z-score (Sam68 (KHDRBS1)) | composite z-score [7] | composite z-score [8]
1 | COc1ccc([Si](C)(C)[C@@H]2[C@@H](CCO)O[C@]3(C(=O)N(Cc4cccc(N5CCOC5=O)c4)c4ccccc43)[C@H]2C)cc1 | 0.757 | -0.295 (inactive) | 0.326 | -0.0907 | 0.219 | 0.531 | -0.231 | 1.15 | -0.0408 | 1.12
2 | CCCC=C(CCC)[C@@H](NS(=O)(=O)c1ccc(Cl)cc1)c1ccc(C(=O)OC)cc1 | 0.196 | -0.243 (inactive) | -0.0111 | 0.0703 | 0.805 | 0.314 | -0.159 | 0.674 | -0.0433 | 0.627
3 | C=C(CCCC)/C(=C/C[C@H](OC(C)=O)c1ccccc1OCCO)c1cnc2ccccc2c1 | 0.553 | 0.282 (inactive) | -0.12 | -0.173 | 0.5 | 0.376 | 0.0282 | 0.8 | 0.77 | 0.706
4 | O=C1OCCC=C[C@H]2OC34C=CCN(Cn5nnc6ccccc65)C(=O)[C@H]3N(CCO)C(=O)[C@@H]4C12 (stereo not given in full) | 0.995 | 0.6 (inactive) | -0.475 | -0.227 | 0.866 | -0.403 | -0.38 | -0.75 | -1.75 | -1.75
5 | O=C(O)[C@H](Cc1ccccc1)n1cc(-c2ccccc2)nn1 | 0.0644 | 0.52 (inactive) | -0.0313 | -0.164 | 0.155 | -0.065 | 0.277 | 0.187 | 0.238 | 0.362
6 | O=C1O[C@@H](c2ccccc2)[C@@H](c2ccccc2)N2[C@@H](c3ccccc3OCCO)[C@]3(C(=O)Nc4ccccc43)[C@@H](C(=O)O)[C@H]12 | 0.858 | -0.0247 (inactive) | -0.254 | -0.0657 | 0.441 | 1.78 | 0.369 | 1.12 | -0.165 | 1.13
7 | Cc1ccc(S(=O)(=O)N2C[C@@H](C(=O)O)[C@H](Sc3ccccc3)C[C@H]2c2ccccc2)cc1 | 0.855 | -0.202 (inactive) | 0.418 | 0.0456 | 0.732 | 1.99 | 0.89 | 1.29 | -0.75 | 1.13
8 | CCOC(=O)C1=C[C@@H](C(C)C)N(S(=O)(=O)c2ccc(C)cc2)[C@H]1c1ccccc1F | 0.81 | 0.594 (inactive) | 0.0576 | -0.0877 | 0.62 | 1.66 | -0.144 | 1.31 | -0.333 | 1.17
9 | CCCNC(=O)[C@@]1(Sc2ccc(C)cc2)CC(=O)N(Cc2ccccc2C(F)(F)F)[C@@H]1c1ccc(CO)cc1I | 0.31 | 0.222 (inactive) | 0.0696 | -0.123 | 0.624 | 1.82 | 0.116 | 1.29 | 0.315 | 0.435
10 | CC#CC(=O)Oc1ccc(Br)cc1C=CC(=O)OCC | -0.107 | 1.39 (inactive) | 0.144 | -0.0529 | 0.18 | 0.942 | 0.158 | 0.582 | 0.103 | 0.269
11 | CC1CC/C=C\[C@H]2OC34C=CCN(Cc5ccccc5)C(=O)[C@H]3N(C(C)CO)C(=O)[C@@H]4C2C(=O)O1 (stereo not given in full) | -0.852 | -0.592 (inactive) | -0.0647 | -0.0846 | 0.331 | -0.412 | -0.0231 | -0.99 | -0.0576 | -0.239
12 | NC(=O)N1C(=O)C2C(C1=O)C1C=C(CCCO)C2C(C2CC2)N1Cc1cc2c(cc1Br)OCO2 (stereo not given) | 0.277 | 0.0861 (inactive) | 0.0242 | -0.112 | 0.877 | 0.872 | -0.0694 | -0.989 | -0.667 | -0.0295
13 | COCCCNC(=O)[C@@]1(Sc2ccc(C)cc2)CC(=O)N(Cc2ccccc2Cl)[C@@H]1c1ccc(CO)cc1 | 0.71 | -0.301 (inactive) | 0.132 | -0.14 | 0.718 | 1.35 | 0.203 | 1.1 | 0.649 | 0.629
